Test [1] concerns the target Tyrosine-protein kinase CSK (Homo sapiens) (UniProt P41240). Conditions: at 1 µM.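 Also: each value is an averaged inhibition reading.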
The target in test [2] is T1, Discoidin domain-containing receptor 2 (Homo sapiens) (UniProt Q16832).
T1 sequence (whole entry): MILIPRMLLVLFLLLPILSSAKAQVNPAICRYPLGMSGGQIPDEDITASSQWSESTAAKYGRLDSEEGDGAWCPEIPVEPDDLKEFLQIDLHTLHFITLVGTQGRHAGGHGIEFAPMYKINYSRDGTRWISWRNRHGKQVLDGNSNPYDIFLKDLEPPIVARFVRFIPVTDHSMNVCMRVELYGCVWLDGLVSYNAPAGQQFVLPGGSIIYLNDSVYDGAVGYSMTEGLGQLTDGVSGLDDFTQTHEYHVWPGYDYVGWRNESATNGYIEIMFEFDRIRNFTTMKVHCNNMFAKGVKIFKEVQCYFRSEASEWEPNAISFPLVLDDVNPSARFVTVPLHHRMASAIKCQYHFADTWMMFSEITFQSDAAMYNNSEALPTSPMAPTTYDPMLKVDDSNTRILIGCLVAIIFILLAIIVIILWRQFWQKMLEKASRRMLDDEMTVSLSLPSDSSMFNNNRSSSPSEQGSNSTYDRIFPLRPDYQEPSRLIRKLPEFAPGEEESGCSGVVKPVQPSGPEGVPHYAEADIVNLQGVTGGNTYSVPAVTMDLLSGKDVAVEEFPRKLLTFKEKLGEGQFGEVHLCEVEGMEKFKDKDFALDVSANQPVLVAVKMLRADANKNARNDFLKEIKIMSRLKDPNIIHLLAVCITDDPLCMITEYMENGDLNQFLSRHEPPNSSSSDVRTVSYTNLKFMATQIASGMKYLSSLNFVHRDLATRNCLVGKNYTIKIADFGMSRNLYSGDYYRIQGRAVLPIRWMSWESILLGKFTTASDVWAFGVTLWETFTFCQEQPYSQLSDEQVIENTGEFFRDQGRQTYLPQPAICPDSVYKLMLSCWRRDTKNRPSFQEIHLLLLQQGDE
Conditions: at 0.1 µM.

Test [3] addresses T1, Discoidin domain-containing receptor 2 (Homo sapiens). Conditions: at 1 µM.
Test [4] has as its target Epidermal growth factor receptor (Homo sapiens) (UniProt P00533). Conditions: at 0.1 µM.
Test [5] shares this target. Conditions: at 1 µM.
Test [6] concerns Epidermal growth factor receptor (Homo sapiens), P00533 [L858R]. Conditions: at 0.1 µM.
Chain of Epidermal growth factor receptor (Homo sapiens), P00533 [L858R] (P00533 whole entry L858R): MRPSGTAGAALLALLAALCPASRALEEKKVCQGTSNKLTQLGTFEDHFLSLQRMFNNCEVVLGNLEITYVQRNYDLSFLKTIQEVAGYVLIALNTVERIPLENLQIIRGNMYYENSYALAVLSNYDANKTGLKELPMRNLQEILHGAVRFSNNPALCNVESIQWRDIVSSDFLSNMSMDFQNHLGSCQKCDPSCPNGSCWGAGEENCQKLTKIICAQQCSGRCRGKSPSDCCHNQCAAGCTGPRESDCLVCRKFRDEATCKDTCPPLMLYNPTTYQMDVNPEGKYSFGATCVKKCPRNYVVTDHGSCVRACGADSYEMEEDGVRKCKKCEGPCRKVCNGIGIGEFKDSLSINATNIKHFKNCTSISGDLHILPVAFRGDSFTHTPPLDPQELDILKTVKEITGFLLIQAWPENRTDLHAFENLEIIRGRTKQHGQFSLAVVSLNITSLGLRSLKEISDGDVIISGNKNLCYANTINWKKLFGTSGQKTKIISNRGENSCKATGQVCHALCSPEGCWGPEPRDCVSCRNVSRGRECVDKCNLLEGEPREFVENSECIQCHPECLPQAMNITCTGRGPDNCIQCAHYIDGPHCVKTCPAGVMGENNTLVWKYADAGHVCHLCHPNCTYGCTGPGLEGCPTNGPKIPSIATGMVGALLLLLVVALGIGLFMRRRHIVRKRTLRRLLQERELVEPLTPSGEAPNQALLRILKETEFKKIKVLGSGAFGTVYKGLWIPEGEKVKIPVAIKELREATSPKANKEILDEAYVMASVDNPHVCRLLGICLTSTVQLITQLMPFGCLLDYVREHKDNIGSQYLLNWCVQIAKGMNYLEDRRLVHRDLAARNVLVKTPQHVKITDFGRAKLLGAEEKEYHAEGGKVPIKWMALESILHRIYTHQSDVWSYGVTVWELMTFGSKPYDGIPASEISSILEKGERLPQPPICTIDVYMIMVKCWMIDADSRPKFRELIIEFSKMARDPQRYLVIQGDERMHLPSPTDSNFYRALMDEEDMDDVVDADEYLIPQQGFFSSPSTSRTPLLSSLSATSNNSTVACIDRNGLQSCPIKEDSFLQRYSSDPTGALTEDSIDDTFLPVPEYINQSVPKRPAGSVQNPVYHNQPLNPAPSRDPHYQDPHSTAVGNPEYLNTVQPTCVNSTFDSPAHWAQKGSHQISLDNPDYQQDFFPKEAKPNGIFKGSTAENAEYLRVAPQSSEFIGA
Test [7] has the same test system. Conditions: at 1 µM.
Test [8] concerns Epidermal growth factor receptor (Homo sapiens), P00533 [L861Q]. Conditions: at 0.1 µM.
Chain of Epidermal growth factor receptor (Homo sapiens), P00533 [L861Q] (P00533 whole entry L861Q): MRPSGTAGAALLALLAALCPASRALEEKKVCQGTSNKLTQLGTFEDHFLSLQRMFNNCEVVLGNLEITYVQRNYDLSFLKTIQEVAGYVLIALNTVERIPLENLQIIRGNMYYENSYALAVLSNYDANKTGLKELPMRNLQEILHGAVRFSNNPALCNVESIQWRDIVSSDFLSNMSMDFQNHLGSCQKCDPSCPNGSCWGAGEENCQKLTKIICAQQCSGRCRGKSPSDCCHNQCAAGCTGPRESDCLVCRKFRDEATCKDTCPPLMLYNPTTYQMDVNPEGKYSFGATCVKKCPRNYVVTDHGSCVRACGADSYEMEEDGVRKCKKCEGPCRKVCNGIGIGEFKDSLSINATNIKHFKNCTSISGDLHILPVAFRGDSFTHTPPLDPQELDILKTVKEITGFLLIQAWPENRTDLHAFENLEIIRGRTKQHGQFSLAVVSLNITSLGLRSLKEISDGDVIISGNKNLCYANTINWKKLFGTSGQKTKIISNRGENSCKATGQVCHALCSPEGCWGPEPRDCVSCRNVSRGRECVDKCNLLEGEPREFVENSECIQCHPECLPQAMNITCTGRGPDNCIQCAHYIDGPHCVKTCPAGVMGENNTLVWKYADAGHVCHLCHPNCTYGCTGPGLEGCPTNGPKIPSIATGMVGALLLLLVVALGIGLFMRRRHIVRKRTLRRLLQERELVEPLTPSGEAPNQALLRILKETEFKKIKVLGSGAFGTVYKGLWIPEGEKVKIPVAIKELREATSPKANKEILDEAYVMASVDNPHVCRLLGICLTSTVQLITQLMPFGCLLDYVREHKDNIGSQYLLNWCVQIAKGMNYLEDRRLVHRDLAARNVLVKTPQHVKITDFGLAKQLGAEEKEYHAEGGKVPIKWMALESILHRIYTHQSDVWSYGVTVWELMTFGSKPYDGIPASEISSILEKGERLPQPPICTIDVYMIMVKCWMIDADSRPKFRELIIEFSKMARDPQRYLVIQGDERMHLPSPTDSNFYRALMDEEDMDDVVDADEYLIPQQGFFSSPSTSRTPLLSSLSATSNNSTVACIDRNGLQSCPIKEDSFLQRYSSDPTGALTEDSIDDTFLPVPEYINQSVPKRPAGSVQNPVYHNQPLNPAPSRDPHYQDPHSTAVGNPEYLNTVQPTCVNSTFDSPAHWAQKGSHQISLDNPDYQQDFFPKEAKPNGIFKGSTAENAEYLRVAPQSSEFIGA
For test [9] the test system is unchanged. Conditions: at 1 µM.
The subject of test [10] is Epidermal growth factor receptor (Homo sapiens), P00533 [T790M]. Conditions: at 0.1 µM.

Several values for one entry are separate records, joined by “and”; a condition that tells them apart may be missing. Identical values can stand only once.

Chain of Epidermal growth factor receptor (Homo sapiens), P00533 [T790M] (P00533 whole entry T790M): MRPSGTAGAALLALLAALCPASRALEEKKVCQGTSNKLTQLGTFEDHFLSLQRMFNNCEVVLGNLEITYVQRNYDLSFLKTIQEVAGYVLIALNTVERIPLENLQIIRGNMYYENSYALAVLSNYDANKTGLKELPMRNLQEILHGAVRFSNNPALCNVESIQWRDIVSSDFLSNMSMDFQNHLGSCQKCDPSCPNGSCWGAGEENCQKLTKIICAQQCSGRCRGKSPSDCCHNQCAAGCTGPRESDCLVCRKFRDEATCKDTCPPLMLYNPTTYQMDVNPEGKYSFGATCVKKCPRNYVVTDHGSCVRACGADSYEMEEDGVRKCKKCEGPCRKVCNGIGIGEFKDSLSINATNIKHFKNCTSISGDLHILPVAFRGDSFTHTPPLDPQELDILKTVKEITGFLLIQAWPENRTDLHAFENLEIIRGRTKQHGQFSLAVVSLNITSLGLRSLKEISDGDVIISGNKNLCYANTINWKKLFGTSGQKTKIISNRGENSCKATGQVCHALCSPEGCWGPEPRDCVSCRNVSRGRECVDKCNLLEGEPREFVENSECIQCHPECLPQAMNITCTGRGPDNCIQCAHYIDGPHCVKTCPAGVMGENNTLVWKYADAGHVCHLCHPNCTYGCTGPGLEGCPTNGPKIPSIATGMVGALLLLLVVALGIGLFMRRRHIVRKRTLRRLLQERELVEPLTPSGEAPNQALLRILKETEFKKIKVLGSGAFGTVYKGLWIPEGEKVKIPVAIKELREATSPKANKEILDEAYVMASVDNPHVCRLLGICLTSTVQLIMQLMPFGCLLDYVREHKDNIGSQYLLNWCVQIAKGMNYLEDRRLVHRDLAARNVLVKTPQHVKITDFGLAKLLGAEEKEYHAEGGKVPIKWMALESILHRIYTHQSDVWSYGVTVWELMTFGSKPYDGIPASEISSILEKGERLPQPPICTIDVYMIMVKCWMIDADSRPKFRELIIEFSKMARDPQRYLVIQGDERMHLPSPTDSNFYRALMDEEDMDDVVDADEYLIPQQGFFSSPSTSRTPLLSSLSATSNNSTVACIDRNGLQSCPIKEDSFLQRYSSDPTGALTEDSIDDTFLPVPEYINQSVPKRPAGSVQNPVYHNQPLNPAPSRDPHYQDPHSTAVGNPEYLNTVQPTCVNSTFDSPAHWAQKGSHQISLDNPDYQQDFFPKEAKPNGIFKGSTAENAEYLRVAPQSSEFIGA
Chain of Epidermal growth factor receptor (Homo sapiens) (P00533 whole entry): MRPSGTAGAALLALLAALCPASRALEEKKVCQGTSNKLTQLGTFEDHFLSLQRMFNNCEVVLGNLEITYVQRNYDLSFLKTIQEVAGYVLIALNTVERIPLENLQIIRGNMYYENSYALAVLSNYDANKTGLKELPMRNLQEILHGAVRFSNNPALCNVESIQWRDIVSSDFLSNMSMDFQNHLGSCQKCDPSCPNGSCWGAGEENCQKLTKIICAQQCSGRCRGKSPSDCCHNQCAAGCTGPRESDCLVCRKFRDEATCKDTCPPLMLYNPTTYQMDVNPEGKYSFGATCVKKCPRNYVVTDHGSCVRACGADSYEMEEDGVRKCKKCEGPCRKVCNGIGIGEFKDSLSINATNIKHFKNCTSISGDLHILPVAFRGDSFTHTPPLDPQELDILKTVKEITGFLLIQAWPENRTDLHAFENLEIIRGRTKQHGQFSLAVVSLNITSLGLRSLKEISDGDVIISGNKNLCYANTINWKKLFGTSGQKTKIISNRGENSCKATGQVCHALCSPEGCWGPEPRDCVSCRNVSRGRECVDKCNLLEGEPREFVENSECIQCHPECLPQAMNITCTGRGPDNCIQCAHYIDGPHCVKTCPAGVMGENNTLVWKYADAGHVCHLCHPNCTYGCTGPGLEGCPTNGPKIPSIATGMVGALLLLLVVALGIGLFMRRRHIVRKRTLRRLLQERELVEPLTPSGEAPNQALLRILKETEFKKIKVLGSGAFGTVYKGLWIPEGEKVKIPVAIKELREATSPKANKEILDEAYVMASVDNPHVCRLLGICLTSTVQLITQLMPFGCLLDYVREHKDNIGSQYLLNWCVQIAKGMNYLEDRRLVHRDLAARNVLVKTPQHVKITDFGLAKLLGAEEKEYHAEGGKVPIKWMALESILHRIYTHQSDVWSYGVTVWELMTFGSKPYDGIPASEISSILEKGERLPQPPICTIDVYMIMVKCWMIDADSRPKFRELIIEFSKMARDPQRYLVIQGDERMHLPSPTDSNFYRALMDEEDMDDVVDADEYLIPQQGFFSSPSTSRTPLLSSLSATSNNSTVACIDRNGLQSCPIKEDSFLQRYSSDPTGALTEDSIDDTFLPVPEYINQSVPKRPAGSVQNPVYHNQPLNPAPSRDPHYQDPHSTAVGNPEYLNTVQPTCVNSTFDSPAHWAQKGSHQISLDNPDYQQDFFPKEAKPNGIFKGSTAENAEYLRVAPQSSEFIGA

What is called inhibition is the drop in the measured response relative to a control, in per cent. Consider `N#Cc1cccc(Nc2ncc(-c3ccccc3)o2)c1`, for which the inhibition in test [1] was 5.14%; in test [2], 2.3%; in test [3], 2.59%; in test [4], -0.19%; in [5], 2.05%; in [6], 2.09%. For the same compound, the inhibition in test [7] was 2.9%; in test [8] it was 3.59%; in [9] it was 2.98%; in [10], 1.65%.
In the case of `Cc1c2ccc(N(C)c3ccnc(Nc4cccc(S(N)(=O)=O)c4)n3)cc2nn1C`, the inhibition in test [1] is 19%; in test [2], 11.4%; in [3] it was 65%; in test [4], -3.87%; in test [5], 0.64%; in test [6] it was 3.16%. In addition, the inhibition in test [7] was determined as 11.9%; in [8], 5.08%; in [9], 3.69%; in test [10], 3.44%.
In the case of `O=C(O[C@H]1CN[C@H](C#Cc2cc3ncnc(Nc4ccc5c(ccn5Cc5cc(F)ccc5F)c4)c3s2)C1)N1CCOCC1`, the inhibition came to 2.68% in test [1]; 2.04% in test [2]; 2.8% in [3]; 65.5% in test [4]; 76.4% in [5]; 11.2% in test [6]. Moreover, the inhibition in [7] worked out at 53.6%; in test [8], 22.6%; in test [9], 39%; in test [10] it was 20%.
In the case of `O=C(Nc1n[nH]c2nnc(-c3cccnc3)cc12)C1CC1`, the inhibition is -1.56% in [1]; -0.82% in test [2]; -1% in [3]; 0.34% in test [4]; 1.5% in test [5]; -2.25% in [6]. In addition, the inhibition in [7] is 2.57%; in test [8] it was -1.02%; in test [9] it was -0.99%; in [10] it was -0.29%.
As to `CS(=O)(=O)CCNCc1ccoc1-c1ccc2ncnc(Nc3ccc(OCc4ccccc4)cc3)c2c1`, the inhibition in test [1] is 4.64%; in [2] it was 5.97%; in test [3], 7.08%; in test [4] it was 66.8%; in [5], 86.2%; in test [6], 14.5%. Besides, the inhibition in test [7] came to 51.2%; in test [8] it was 25.4%; in [9] it was 42.1%; in test [10], 0.03%.
`CS(=O)(=O)Nc1ccc(-c2ccc3c(NC(=O)C4CC4)n[nH]c3c2)cc1`: the inhibition in [1] is 0.41%; in [2], 1.42%; in [3] it was 0.51%; in test [4], -0.2%; in [5] it was 2.27%; in test [6] it was 2.52%. Besides, the inhibition in test [7] is -0.4%; in test [8] it was 2.28%; in test [9], -2.37%; in test [10], 2.21%.
Consider `COc1cc(Nc2ncc(-c3ccccc3)o2)cc(OC)c1`, for which the inhibition in test [1] stood at 4.79%; in test [2] it was 4.48%; in test [3] it was 7.93%; in test [4] it was 3.35%; in test [5], 5.26%; in [6], 0.1%. Also, the inhibition came out at 1.99% in test [7], 3.52% in [8], 5.17% in test [9] and 1.76% in test [10].
For the compound `COc1cccc(-n2ncc3c(N/N=C/c4ccc(C(=O)NCCN(C)C)cc4)ncnc32)c1`, the inhibition in test [1] is 22%; in test [2], 7.86%; in test [3], 41%; in test [4], 16.7%; in test [5], 56.4%; in test [6] it was 63.6%. In addition, the inhibition in test [7] came out at 90.6%; in [8] it was 23%; in [9] it was 68.7%; in test [10], 0.59%.
Consider `CN1CCN(Cc2ccc(-c3cc4ncnc(Nc5ccc(OCc6cccc(F)c6)c(Cl)c5)c4s3)o2)CC1`, for which the inhibition was 12.6% and 17.7% in test [1]; 1.16% and 0.39% in test [2]; 1.23% and -0.86% in test [3].
On to `CS(=O)(=O)CCNCc1ccc(-c2ccc3ncnc(Nc4ccc(OCc5cccc(C(F)(F)F)c5)cc4)c3c2)o1`, for which the inhibition was determined as 3.02% in [1]; 0.91% in [2]; 2.9% in test [3]; 15.5% in test [4]; 58.8% in test [5]; 6.17% in test [6]. In addition, the inhibition in [7] is 26.7%; in test [8] it was 14.4%; in test [9], 34.4%; in test [10], 0.24%.
Turning to `N#Cc1ccc2c(-c3ccnc(NC4CC4)n3)c(-c3ccc(F)cc3)nn2c1`, the inhibition came to 3.45% in [1]; 4.32% in test [2]; 15.8% in test [3]; 1.52% in test [4]; 13.8% in [5]; 5.89% in test [6]. Moreover, the inhibition is 41.3% in test [7], 1.64% in test [8], 12.9% in test [9] and -0.38% in test [10].
Regarding `COC(=O)Nc1nc2ccc(Oc3ccc(NC(=O)Nc4cc(C(F)(F)F)ccc4F)cc3)cc2s1`, the inhibition in [1] is 33.4%; in test [2] it was 62.7%; in test [3], 83.6%; in test [4], 1.66%; in test [5] it was 3.16%; in test [6] it was -2.69%. Also, the inhibition in [7] was 2.24%; in [8], -1.23%; in test [9] it was 1.41%; in [10] it was 0.17%.
Consider `CC(C)c1ccc(-c2cc(-c3c[nH]nc3-c3ccccn3)ccn2)cc1`, for which the inhibition is -3.97% in test [1]; 3.76% in [2]; 4.98% in [3]; 1.84% in [4]; 3.14% in [5]; 1.78% in [6]. Further, the inhibition in test [7] was 0.3%; in [8], 0.09%; in [9], -0.98%; in test [10] it was -0.66%.
With `O=C(O[C@H]1CN[C@H](C#Cc2cc3ncnc(Nc4ccc(OCc5cccc(F)c5)c(Cl)c4)c3s2)C1)N1CCOCC1`, the inhibition in test [1] was determined as 7.44%; in test [2] it was 1%; in [3] it was 2.47%; in [4], 77.1%; in test [5] it was 77.1%; in [6], 40.9%. Also, the inhibition in test [7] is 87%; in test [8], 42.8%; in test [9] it was 75.2%; in test [10], 5.1%.
`COc1c(C(N)=O)cc(-c2ccc(Cl)cc2)cc1-c1ccc(S(N)(=O)=O)cc1`: the inhibition in [1] was determined as 4.45%; in [2], 1.62%; in [3], 2.64%; in test [4], 1.55%; in test [5], 2.79%; in test [6] it was 2.2%. The inhibition in test [7] amounted to 8.48%; in [8], 2.27%; in test [9], 5.74%; in [10], 1.41%.
For the compound `CCN1CCC(C(=O)Nc2n[nH]c3nnc(-c4cccc(F)c4F)cc23)CC1`, the inhibition was -0.26% in test [1]; 1.13% in test [2]; 1.17% in test [3]; 1.21% in test [4]; 2.27% in test [5]; -0.75% in [6]. The inhibition in test [7] was 1.38%; in [8], -0.05%; in test [9], -0.76%; in [10], -1.59%.

For the origin of these results see ChEMBL document CHEMBL1961873, “Compounds: GSK PKIS; Assays: Nanosyn kinase panel” (2012).
